Data reported in PubChem BioAssay (EPA / NIEHS).
Some compounds were tested as several samples or in several runs, with calls that do not always agree. The source made the active and inactive calls. How the source made its calls: active means hit-call score of the fitted dose curve at least 0.9, where 1 is the maximum; inactive means score below 0.9.

read-out: matrix metalloproteinase-3 (MMP3), MMP3 (gene 4314); assay: LTEA_HepaRG_MMP3: Life Technologies and Expression Analysis (LTEA) Assay for matrix metalloproteinase-3 (MMP3) using HepaRG (AID 2283519); conditions: mRNA level, 48 h; actives raise or lower the signal
Experimental: LTEA_HepaRG is a cell based, multiplexed-readout assay that uses HepaRG, a human liver cell line, with measurements taken at 48 hours after chemical dosing on a 96-well plate.LTEA_HepaRG_MMP3 is one of 102 assay component(s) measured in the LTEA HepaRG cell culture assay. It is a marker of Fibrosis.Data from the assay component LTEA_HepaRG_MMP3 was analyzed into 1 endpoint. This assay endpoint, LTEA_HepaRG_MMP3, was analyzed with bidirectional fitting relative to DMSO as the negative control and baseline of activity. Using a type of inducible reporter, measures of mRNA induction for gain or loss-of-signal activity can be used to understand regulation of transcription factor activity. To generalize the intended target to other relatable targets, this assay endpoint is annotated to the protease intended target family, where the subfamily is matrix metalloproteinase.
A total of 1060 chemcials from the ToxCast library were tested in eight-point concentration-response experiments. Cell culture and cytotoxicity assays were conducted at Thermo Fisher Scientific's Custom Services facility (Madison, WI). A single lot of human HepaRG cells (Thermo Fisher Scientific, Frederick, MD) was used for the cell culture experiments. 96-well format collagen type I coated plates of human HepaRG cells were prepared using established methods. Briefly, cryopreserved HepaRG cells were thawed, plated at a density of approximately 100,000 cells/well in HepaRG Thaw, Plate, and General Purpose media (HPRG770, Thermo Fisher Scientific), and incubated for 48 hours. 0.5% DMSO was selected as vehicle control to balance the requisite need of DMSO in HepaRG cultures to maintain differentiation (for example, baseline metabolism, proportions of hepatocytes vs. cholangiocytes), while enabling further hepatic receptor pathway activation (for example, PXR and CAR) in response to chemical exposure. 48 hours after plating, the culture medium was replaced with HepaRG Serum-Free Incudtion Media. Cells were exposed to each test chemical in duplicate and maintained in CO2 incubators for another 48 hours. Chemical plates were thawed to room temperature and 200x concentrations of treatment groups were prepared. 8-point conentration-reponse curves were made with the highest exposure at 100 uM, followed by half-log dilutions, all in 0.5% DMSO. Each test plate contained variouse controls, induction positive controls (1mM phenobarbital), cytotoxicity positive controls ([…] aflatoxin B1), vehicle controls (0.5% DMSO), and total lysis controls (0.5% DMSO). Cell morphology images were taken using an Essen IncuCyte FLR automated microscope, with six 96-well plates imaged in about 24 minutes. Images were captured and exported and JPEG files. Spent culture media was transfered to black-well plates for the LDH assay, and remaining media was sorted at -80 C for later use. Cells were treated with RLT buffer and frozen until shipped for gene expression analysis. Total RNA was isolated from the cell suspension in 75 uL of Buffer RLT (Qiagen, Germantown, MD 20874) by Quintiles/Expression Analysis (Durham, NC) using a custom isolation procedure. Total RNA from each plate well was transferred to a preamplification plate. Fluidigm's 96.96 Dynamic ArrayTM (Fluidigm, Amsterdam, the Netherlands) technology was used for gene expression analyses by quantitative reverse transcription polymerase chain reaction (qRT-PCR, performed by Quintiles/Expression Analysis, Durham, NC)89. Standard TaqManTM Assays (Applied Biosystems/ThermoFisher Scientific, Foster City, CA) were used to assess the expression of 93 genes selected based on their selectivity and sensitivity to important hepatic receptors known to be modulated by environmental chemicals; importance in human hepatocyte functionality; and hepatotoxicity. […]

Q: `CC[C@H](C)[C@H]1O[C@]2(C=C[C@@H]1C)C[C@@H]1C[C@@H](C/C=C(\C)[C@@H](O[C@H]3C[C@H](OC)[C@@H](O[C@H]4C[C@H](OC)[C@@H](NC)[C@H](C)O4)[C@H](C)O3)[C@@H](C)/C=C/C=C3\CO[C@@H]4[C@H](O)C(C)=C[C@@H](C(=O)O1)[C@]34O)O2` was tested. Which AC50 did it give?
A: 92.9 µM (active)

Q: Which outcome does the source give for `CCNc1nc(Cl)nc(NC(C)(C)C#N)n1` here?
A: inactive

Q: With `CCCOc1nn(C(=O)NS(=O)(=O)c2ccccc2C(=O)OC)c(=O)n1C` as the compound, how does the outcome read?
A: inactive

Q: `CN(C)NC(=O)CCC(=O)O` was tested. Which outcome did it give?
A: inactive

Q: How did the outcome turn out when `CCOP(=S)(OCC)Oc1ccc([N+](=O)[O-])cc1` was run?
A: inactive

Q: With `C[N+]1(C)CCCCC1` as the compound, how does the outcome read?
A: inactive

Q: How did the AC50 turn out when `O=[N+]([O-])c1cc(C(F)(F)F)c(Cl)c([N+](=O)[O-])c1Nc1ncc(C(F)(F)F)cc1Cl` was run?
A: 25 µM (active)

Q: With `CCOP(=O)(OCC)Oc1cc(C)nc(C(C)C)n1` as the compound, how does the outcome read?
A: inactive

Q: `C=C(C)[C@H]1Cc2c(ccc3c2O[C@@H]2COc4cc(OC)c(OC)cc4[C@@H]2C3=O)O1` was tested. Which AC50 did it give?
A: 14.3 µM (active)

Q: Which outcome does the source give for `CCc1cccc(C)c1N(C(=O)CCl)C(C)COC` (stereo unspecified) here?
A: inactive

Q: `Nc1c(Cl)cc([N+](=O)[O-])cc1Cl` was tested. Which outcome did it give?
A: inactive

Q: `CC(COc1ccc(Oc2ccccc2)cc1)Oc1ccccn1` (stereo unspecified) was tested. Which outcome did it give?
A: inactive

Q: How did the outcome turn out when `CNC(=O)Oc1cccc2c1OC(C)(C)O2` was run?
A: inactive

Q: How did the outcome turn out when `CCCCSP(=O)(SCCCC)SCCCC` was run?
A: inactive

Q: With `CC(Oc1cccc(Cl)c1)C(=O)O` (stereo unspecified) as the compound, how does the outcome read?
A: inactive

Q: How did the outcome turn out when `CSC1=N[C@@](C)(c2ccccc2)C(=O)N1Nc1ccccc1` was run?
A: inactive

Q: Which outcome does the source give for `CCC(=O)Nc1ccc(Cl)c(Cl)c1` here?
A: inactive

Q: `CN1COCN(Cc2cnc(Cl)s2)C1=N[N+](=O)[O-]` was tested. Which outcome did it give?
A: inactive

Q: Which outcome does the source give for `COP(=O)(OC)OC(Br)C(Cl)(Cl)Br` (stereo unspecified) here?
A: inactive

Q: With `COP(=O)(OC)SCn1c(=O)oc2cc(Cl)cnc21` as the compound, how does the outcome read?
A: inactive

Q: Which outcome does the source give for `CON=C(C(=O)OC)c1ccccc1CON=C(C)c1cccc(C(F)(F)F)c1` here?
A: inactive

Q: How did the outcome turn out when `CCCCOC(=O)c1ccccc1C(=O)O` was run?
A: inactive

Q: With `CCCSP(=O)(OCC)SCCC` as the compound, how does the outcome read?
A: inactive

Q: `Nc1nc(N)nc(NC2CC2)n1` was tested. Which outcome did it give?
A: inactive

Q: Which outcome does the source give for `CSc1nc(NC(C)C)nc(NC(C)C)n1` here?
A: inactive

Q: `CCC(CC)Nc1c([N+](=O)[O-])cc(C)c(C)c1[N+](=O)[O-]` was tested. Which outcome did it give?
A: inactive

Q: `CNC(=O)ON=C(C)SC` was tested. Which outcome did it give?
A: inactive

Q: For `FC(F)C(F)(F)OCC(Cn1cncn1)c1ccc(Cl)cc1Cl` (stereo unspecified), which AC50 is on record?
A: 66.9 µM (active)

Q: For `C#CC(C)(C)NC(=O)c1cc(Cl)cc(Cl)c1`, which outcome is on record?
A: inactive

Q: How did the outcome turn out when `CC(C)N(C(=O)SCC(Cl)=C(Cl)Cl)C(C)C` was run?
A: inactive

Q: Which outcome does the source give for `N#CSCSC#N` here?
A: inactive

Q: How did the outcome turn out when `CC(=NC#N)N(C)Cc1ccc(Cl)nc1` was run?
A: inactive

Q: With `COc1ccc(C(=CC(=O)N2CCOCC2)c2ccc(Cl)cc2)cc1OC` as the compound, how does the outcome read?
A: inactive

Q: `CCCOCC(=Nc1ccc(Cl)cc1C(F)(F)F)n1ccnc1` was tested. Which AC50 did it give?
A: 84.3 µM (active)

Q: For `CCOP(=S)(OCC)OC(Cl)C(Cl)(Cl)Cl` (stereo unspecified), which outcome is on record?
A: inactive

Q: Which outcome does the source give for `COc1cc(OC)nc(Sc2cccc(Cl)c2C(=O)O)n1` here?
A: inactive

Q: `CCc1cnc(C2=NC(C)(C(C)C)C(=O)N2)c(C(=O)O)c1` (stereo unspecified) was tested. Which outcome did it give?
A: inactive

Q: With `CCOP(=S)(OCC)Oc1cc(C)nc(C(C)C)n1` as the compound, how does the outcome read?
A: inactive

Q: For `CCOP(=S)(Oc1cnc(C(C)(C)C)nc1)OC(C)C` (stereo unspecified), which outcome is on record?
A: inactive

Q: Which results are given for `CN(C)[C@@H]1C(=O)C(C(N)=O)=C(O)[C@@]2(O)C(=O)C3=C(O)c4c(O)cccc4[C@@](C)(O)[C@H]3[C@H](O)[C@@H]12`?
A: outcome: inactive; AC50: 5.76 µM (active)
